Experimental data published in PubChem BioAssay AID1239 (SRMLSC, 2008).
In all, about 190,000 compounds went through this assay and about 3,100 (1.6%) were called active. For the sample, actives were picked, then their nearest neighbours and some compounds at random. Unmarked numbers belong to inactive results. No stated cut-off is given here; in the data, active means fold change above about 3.3; inconclusive means no clear call, values can overlap the other calls; inactive means below that.

Assay: NF-kB upregulation, human neuronal cells – cell-based, HTS, primary screen (AID 1239)
Conditions: NF-kB reporter expression, at 12.5 µM, stronger effect = higher value
Work on `O=C(Nc1ccc2nc3n(c(=O)c2c1)CCCCC3)c1ccccc1Cl` yielded a fold change of 1.29.
Work on `C/C(=N/OC(=O)c1c(-c2c(F)cccc2Cl)noc1C)c1cnccn1` yielded a fold change of 1.2.
Molecule `Cc1cccc(C(=O)N2CCCN(C(=O)c3cccc(C)c3)CC2)c1` has a fold change of 1.1.
Molecule `COc1ccccc1CNC(=O)c1ccc(SC)cc1OC` has a fold change of 1.42.
For `COc1ccc(C(=O)Nc2ccc(S(=O)(=O)NC(C)C)cc2)cc1`, the fold change was 1.12.
Molecule `CCCNS(=O)(=O)c1ccc(CCC(=O)N2CCCC2)cc1` has a fold change of 1.25.
`CCSc1nnc(NC(=O)Cc2ccccc2OC)s1` showed a fold change of 1.18.
For `CCCOc1ccc2c3c(c(=O)oc2c1OCCC)CCC3`, the fold change was 5.55 (active).
With `COc1ccc(OCCCC(=O)NCCc2ccccc2)cc1` the fold change was 1.08.
For `Cn1c(-c2ccco2)nc2cc3ccccc3cc21`, the fold change was 6.6 (active).
For `COc1ccccc1-c1cc(C(=O)N2CCCCC2)no1`, the fold change was 6.86 (active).
With `CCn1c(=S)[nH]c2sc3c(c2c1=O)CCCCC3` the fold change was 1.2.
Molecule `CC(C)CCC(C)NC(=O)c1ccc2nccnc2c1` (stereo not drawn) has a fold change of 1.64.
With `N/C(=N\OC(=O)Cc1ccc([N+](=O)[O-])cc1)c1ccccn1` the fold change was 1.74.
Work on `CCN(C(=O)c1ccc(Br)cc1)c1ccccc1` yielded a fold change of 1.19.
`O=C(OCc1ccc([N+](=O)[O-])cc1)c1ccccn1` gave a fold change of 1.29.
For `CCOc1ccc2cc(C#N)c(SCC(=O)OC)nc2c1`, the fold change was 5.87 (active).
In the case of `Cc1cccc(CSc2nnc(NC(=O)CSc3nnc(C)s3)s2)c1`, the fold change was 1.18.
`Cc1nonc1NC(=O)CSc1nc2ccccc2cc1C#N` gave a fold change of 1.83.
For `CC(C)CNC(=O)c1cc(-c2ccc(Br)cc2)on1`, the fold change was 0.98.
For `O=C(Nc1ccc(Cl)cn1)c1ccc2c(c1)OCCO2`, the fold change was 5.18 (active).
For `COc1ccc(-c2nnc3ccc(SCc4ccccc4)nn23)cc1`, the fold change was 0.97.
For `Clc1ccc2nc(CSc3ccccc3)cn2c1`, the fold change was 3.83 (active).
Work on `Cc1ccc(NC(=S)NC(=O)c2ccc(-c3ccccc3)cc2)c(C)c1` yielded a fold change of 1.18.
For `CCOc1cc(NC(=S)NCc2ccco2)c(OCC)cc1NC(=O)c1ccco1`, the fold change was 1.12.
Work on `Cc1cc(C)nc(NNC2=CC(=O)CC(C)(C)C2)n1` yielded a fold change of 1.06.
Molecule `CCc1cccc(NC(=O)CCNS(=O)(=O)c2cccc3nonc23)c1` has a fold change of 1.16.
`CN1CCCC(OC(=O)COc2ccc(Br)cc2)C1` (stereo not drawn) gave a fold change of 1.11.
